Measured values reported in PubChem BioAssay (NCI).
About 79,000 compounds went through this panel and 15% of them were active in at least one assay; those are over-represented in the sample as a whole. Rule as the data show it: active = growth inhibition above about 70%; inactive = the rest.

Columns and labels:
[1] = NCI Yeast Anticancer Drug Screen. Data for the rad50 strain (AID 155);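 also: 0% = growth of vehicle-only cultures of the same strain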; conditions: S. cerevisiae rad50 strain growth inhibition; at 50.0 µM; hits give high values
Procedure, shortened: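 DNA repair mutant yeast, compound exposure, growth read-out; inhibition is taken relative to vehicle.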

[2] = NCI Yeast Anticancer Drug Screen. Data for the mec2-1 strain (AID 157); conditions: S. cerevisiae mec2-1 strain, at 50.0 µM, hits give high values
Procedure, shortened: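 Using mec2-1 yeast: add compound, measure growth, express inhibition versus vehicle-treated cultures.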

[3] = NCI Yeast Anticancer Drug Screen. Data for the sgs1 mgt1 strain (AID 161);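 also: 0% = growth of cultures given vehicle only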; conditions: S. cerevisiae sgs1 mgt1 strain, at 50.0 µM, hits give high values
Procedure, shortened: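 Compounds are added to genetically altered yeast, and growth is compared with cultures given vehicle alone to give percent inhibition.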

[4] = NCI Yeast Anticancer Drug Screen. Data for the cln2 rad14 strain (AID 165);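 also: 0% = growth equal to vehicle treated cultures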; conditions: S. cerevisiae cln2 rad14 strain, at 50.0 µM, hits give high values
Procedure, shortened: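 Yeast strain cln2 rad14, bearing defects in cell cycle control and DNA repair, serves as the test system; values reflect growth inhibition compared with vehicle.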

[5] = NCI Yeast Anticancer Drug Screen. Data for the bub3 strain (AID 167); conditions: S. cerevisiae bub3 mutant strain, at 50.0 µM, hits give high values
Procedure, shortened: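 In this screen, a yeast mutant lacking normal mitotic checkpoint function is challenged with compound. Relative growth versus vehicle gives the inhibition value.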

[6] = NCI Yeast Anticancer Drug Screen. Data for the mlh1 rad18 strain (AID 175); conditions: S. cerevisiae mlh1 rad18 strain growth inhibition; at 50.0 µM; hits give high values
Procedure, shortened: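 Steps: expose repair-defective yeast to compound; measure growth; express inhibition against vehicle-treated controls.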

Measured: growth inhibition

S=C(c1ccccc1)N1CCCCC1
inactive: [1] 8% | [2] -1.7% | [3] 0.45% | [4] -23.4% | [5] 16.3% | [6] 4.05%

CC1=Nc2c(C)noc2CC(c2ccccc2O)C1 (stereo not given)
inactive: [1] -1.5% | [2] -2.6% | [3] -2.05% | [4] 27.2% | [5] -15.8% | [6] -5.35%

COC(=O)c1sc(=O)n(-c2ccccc2)c1SCc1ccccc1
inactive: [1] 25.4% | [2] -5.15% | [3] 60% | [4] 12.9% | [5] 30.8% | [6] 18.8%

Cc1cc(Cl)ccc1C(=O)O
inactive: [1] -0.9% | [2] 9.7% | [3] 13.3% | [4] 1.35% | [5] -12.8% | [6] 20.2%

N#C/C(=C\c1cccc(Cl)c1)C(=O)c1ccccc1
inactive: [1] 1.1% | [2] 11.3% | [3] -1.35% | [4] 13.1% | [5] 0.2% | [6] 33.2%

CC(Sc1ccc([N+](=O)[O-])cn1)C(=O)O (stereo not given)
inactive: [1] 2.55% | [2] 12.9% | [3] 13.5% | [4] -37% | [5] -25.9% | [6] 30.9%

FC(F)(F)c1nc2ccccc2[nH]1
inactive: [1] 16.9% | [2] -1.4% | [3] 9.55% | [4] 14.8% | [5] -1.65% | [6] 13.3%

COc1cc(COC(=O)c2ccc(CSc3ccc(Cl)cc3)o2)cc(OC)c1OC
inactive: [1] -19.4% | [2] -33% | [3] -0.75% | [4] -8.4% | [5] -13.9% | [6] -10.8%

COc1ccc2nc(-c3ccccc3)c(=O)[nH]c2c1
inactive: [1] 4.1% | [2] 13.8% | [3] 24.7% | [4] 12.6% | [5] 25.1% | [6] 10.5%

CCCCCCCC/C=C\CCCCCCCCCCCC(=O)O
inactive: [1] -5.7% | [2] 5.75% | [3] 0.4% | [4] -46% | [5] -17% | [6] -6.25%

CCOC(=O)NN(C(=O)OCC)C(=C(c1ccccc1)N1CCOCC1)N(NC(=O)OCC)C(=O)OCC
inactive: [1] 6.3% | [2] 5.6% | [3] -2.7% | [4] 31.1% | [5] -2.25% | [6] 10.8%

C=CCOC(=O)C(C)OC(=O)/C(Cl)=C/C(=O)O (stereo not given)
inactive: [1] -2.45% | [2] 7.25% | [3] 16.4% | [4] -29.4% | [5] 10.5% | [6] 6.15%

Cc1cc(CC(O)(c2ccccc2)c2ccccc2)nc2[nH]c(=O)ccc12
inactive: [1] 0.7% | [2] -6.7% | [3] -1.05% | [4] 44.9% | [5] 6.95% | [6] -1.35%

Cc1cc(=O)n(C)c2ccc(N)cc12
inactive: [1] -3.85% | [2] 3.75% | [3] -4% | [4] -14.8% | [5] 10.5% | [6] 1.85%

COc1cccc2c1C(=O)c1c(O)c3c(c(O)c1C2=O)C[C@@](O)(/C(C)=N\NC(=O)CCC(N)C(=O)O)C[C@@H]3OC1CC(N)C(O)C(C)O1 (stereo not given in full) (tested in a mixture with another compound)
inactive: [1] -30.9% | [2] -57.9% | [3] 0.65% | [4] -6.05% | [5] -25.8% | [6] -46.7%

N#CC(Cc1ccccc1)C(=O)O (stereo not given)
inactive: [1] 2.05% | [2] 0.5% | [3] -5.35% | [4] 2% | [5] 1.4% | [6] 0.8%

CNc1ccc(C(=O)O)cc1C
inactive: [1] 1.25% | [2] 12.6% | [3] 9.8% | [4] -15.8% | [5] -56.4% | [6] 0.4%

CC(C)(C)c1cc(/C=N/NC(=S)Nc2ccccc2)cc(C(C)(C)C)c1O
inactive: [1] 25.9% | [2] 8.35% | [3] 41% | [4] -26.3% | [5] -7.15% | [6] 41.5%

C/C=C(\CC)C(C#N)O[Si](C)(C)C (stereo not given)
inactive: [1] 13.2% | [2] 4.4% | [3] 1.45% | [4] 6.5% | [5] 10% | [6] -24.6%

CN(C)c1ncnc2c1ncn2CC(O)CN (stereo not given)
inactive: [1] -7.9% | [2] -8.65% | [3] -15.8% | [4] 4.4% | [5] 5.4% | [6] -17.2%
